Potency data for 23 molecules are collected here from PubChem BioAssay (Tox21).

Values joined by “and” are separate entries in the source; they are usually repeats but may differ in a detail not shown here. Identical values can stand only once. Results filed as inconclusive are left out. Some compounds were tested as several samples or in several runs, with calls that do not always agree. Active and inactive are the calls of the source. Calls come from the whole dose curve; as a rule, active = well fitted curve in the direction sought with a large enough effect in the repeat runs; inconclusive = weak or mixed curves; inactive = no such curve, though single readings can be large; an effect the other way counts as inactive or inconclusive.

Assay [1] addresses Cytochrome P450 2C19 (Homo sapiens) (UniProt P33261). The experiment in a line: Cytochrome P450 Family 2 Subfamily C Member 19 (CYP2C19) small molecule antagonists: luciferase reporter qHTS assay (AID 1671197). Note: nearly all actives have a fitted effect of over 65% in size. An outline of the steps:
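Inhibition of CYP2C19 was scored from loss of luminescence in a P450-Glo proluciferin substrate assay, NADPH-started and run 1 h at 37C, with ketoconazole as positive control.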

The target in assay [2] is Cytochrome P450 2C9 (Homo sapiens) (UniProt P11712). In words: Cytochrome P450 Family 2 Subfamily C Member 9 (CYP2C9) small molecule antagonists: luciferase reporter qHTS assay (AID 1671198). Note: nearly all actives have a fitted effect of over 50% in size. An outline of the steps:
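CYP2C9 activity was measured with a P450-Glo proluciferin substrate. Enzyme–substrate mix was held with compound for 10 min at room temperature, then NADPH regeneration solution was added for 1 h at 37C. Luciferin product was read as luminescence.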
(A reporter such as luciferase makes a cellular process visible.)

Assay [3] deals with Cytochrome P450 1A2 (Homo sapiens) (UniProt P05177). The experiment in a line: Cytochrome P450 Family 1 Subfamily A Member 2 (CYP1A2) small molecule antagonists: luciferase reporter qHTS assay (AID 1671199). Note: nearly all actives have a fitted effect of over 50% in size. An outline of the steps:
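Inhibition of CYP1A2 conversion of proluciferin to luciferin, detected by luminescence. Reaction run 1 h at room temperature with NADPH regeneration after brief compound preincubation.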

The target of assay [4] is Voltage-gated inwardly rectifying potassium channel KCNH2 (Homo sapiens) (UniProt Q12809). The experiment in a line: Human Ether-a-go-go-Related Gene (hERG) channel small molecule antagonists: fluorescence cell-based qHTS assay (AID 1671200). Note: nearly all actives have a fitted effect of over 50% in size. In short, it runs like this:
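U2OS cells expressing the channel were plated at 1000 cells/well, incubated overnight at 37 C, then loaded with FluxOR II thallium-sensitive dye for 1 h at room temperature in the dark, with a further 10 min at room temperature before stimulation.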
(In general: hERG is a cardiac potassium channel; its block is linked to QT prolongation.)

Assay [5] addresses Cytochrome P450 3A4 (Homo sapiens) (UniProt P08684). The experiment in a line: Cytochrome P450 Family 3 Subfamily A Member 4 (CYP3A4) small molecule antagonists: luciferase reporter qHTS assay (AID 1671201). Note: nearly all actives have a fitted effect of over 50% in size. An outline of the steps: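 P450-Glo CYP3A4 system with proluciferin substrate; compounds preincubated 10 min RT with enzyme-substrate mix, then NADPH regeneration added for 1 h RT. Detection reagent 20 min, luminescence read as relative luminescence units.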
Potency is the fitted concentration of half-maximal effect.

Sequence of Voltage-gated inwardly rectifying potassium channel KCNH2 (Homo sapiens) (Q12809 whole entry, looked up): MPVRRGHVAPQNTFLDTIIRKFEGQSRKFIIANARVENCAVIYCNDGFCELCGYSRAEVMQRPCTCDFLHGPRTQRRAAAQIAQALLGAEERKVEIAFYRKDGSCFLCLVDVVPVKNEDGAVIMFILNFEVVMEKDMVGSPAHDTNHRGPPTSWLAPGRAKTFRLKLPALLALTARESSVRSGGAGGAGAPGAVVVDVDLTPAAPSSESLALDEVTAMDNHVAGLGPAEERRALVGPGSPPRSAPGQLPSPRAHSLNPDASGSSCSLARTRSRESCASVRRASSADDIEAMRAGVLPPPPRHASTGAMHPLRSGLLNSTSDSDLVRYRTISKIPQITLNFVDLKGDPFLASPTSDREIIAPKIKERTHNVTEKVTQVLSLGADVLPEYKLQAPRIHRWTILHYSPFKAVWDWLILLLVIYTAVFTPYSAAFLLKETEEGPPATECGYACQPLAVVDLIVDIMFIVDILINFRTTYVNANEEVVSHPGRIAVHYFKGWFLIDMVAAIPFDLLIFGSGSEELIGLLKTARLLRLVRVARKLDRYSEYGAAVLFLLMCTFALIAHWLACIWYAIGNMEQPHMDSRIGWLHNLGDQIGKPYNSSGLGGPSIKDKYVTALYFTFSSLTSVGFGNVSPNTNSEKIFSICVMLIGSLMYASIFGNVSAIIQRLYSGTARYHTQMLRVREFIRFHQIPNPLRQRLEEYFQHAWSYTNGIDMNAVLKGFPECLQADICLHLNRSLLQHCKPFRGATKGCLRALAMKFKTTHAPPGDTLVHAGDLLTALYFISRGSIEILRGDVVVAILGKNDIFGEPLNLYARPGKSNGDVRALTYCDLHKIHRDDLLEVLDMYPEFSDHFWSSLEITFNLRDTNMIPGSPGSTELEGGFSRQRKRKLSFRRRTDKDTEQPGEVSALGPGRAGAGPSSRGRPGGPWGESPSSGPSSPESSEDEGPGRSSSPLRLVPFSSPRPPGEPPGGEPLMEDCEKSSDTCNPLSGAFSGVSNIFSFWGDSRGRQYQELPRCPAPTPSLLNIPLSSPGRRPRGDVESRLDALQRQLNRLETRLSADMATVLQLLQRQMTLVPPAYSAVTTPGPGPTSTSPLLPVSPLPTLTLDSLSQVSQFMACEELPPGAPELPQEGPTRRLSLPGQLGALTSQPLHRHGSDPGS
Sequence of Cytochrome P450 1A2 (Homo sapiens) (P05177 whole entry, looked up): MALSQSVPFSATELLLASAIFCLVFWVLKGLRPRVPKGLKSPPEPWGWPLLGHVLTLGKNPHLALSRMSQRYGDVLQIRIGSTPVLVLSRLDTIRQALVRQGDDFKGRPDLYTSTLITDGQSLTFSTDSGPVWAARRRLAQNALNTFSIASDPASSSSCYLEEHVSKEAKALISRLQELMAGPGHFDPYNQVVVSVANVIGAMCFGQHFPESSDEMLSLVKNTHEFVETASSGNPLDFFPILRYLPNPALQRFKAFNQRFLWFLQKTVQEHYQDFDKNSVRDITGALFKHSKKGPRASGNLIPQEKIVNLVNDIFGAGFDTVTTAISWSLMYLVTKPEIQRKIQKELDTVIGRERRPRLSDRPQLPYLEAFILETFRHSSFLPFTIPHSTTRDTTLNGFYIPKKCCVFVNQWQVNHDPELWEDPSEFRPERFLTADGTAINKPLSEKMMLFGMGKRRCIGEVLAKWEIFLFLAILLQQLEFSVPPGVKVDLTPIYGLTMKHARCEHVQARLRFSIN
Sequence of Cytochrome P450 2C9 (Homo sapiens) (P11712 whole entry, looked up): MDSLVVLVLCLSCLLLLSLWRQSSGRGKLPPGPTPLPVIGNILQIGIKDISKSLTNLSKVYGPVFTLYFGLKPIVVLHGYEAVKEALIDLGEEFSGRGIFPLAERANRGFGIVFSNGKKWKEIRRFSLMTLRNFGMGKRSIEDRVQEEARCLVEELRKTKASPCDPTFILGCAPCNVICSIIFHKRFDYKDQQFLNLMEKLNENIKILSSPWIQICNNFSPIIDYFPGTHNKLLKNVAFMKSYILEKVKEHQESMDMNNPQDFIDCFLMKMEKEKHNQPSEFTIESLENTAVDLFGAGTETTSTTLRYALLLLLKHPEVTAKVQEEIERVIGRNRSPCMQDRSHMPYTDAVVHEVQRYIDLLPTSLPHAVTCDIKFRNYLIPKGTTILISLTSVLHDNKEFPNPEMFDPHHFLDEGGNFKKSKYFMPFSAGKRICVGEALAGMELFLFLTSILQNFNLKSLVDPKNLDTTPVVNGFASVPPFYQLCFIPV
Sequence of Cytochrome P450 2C19 (Homo sapiens) (P33261 whole entry, looked up): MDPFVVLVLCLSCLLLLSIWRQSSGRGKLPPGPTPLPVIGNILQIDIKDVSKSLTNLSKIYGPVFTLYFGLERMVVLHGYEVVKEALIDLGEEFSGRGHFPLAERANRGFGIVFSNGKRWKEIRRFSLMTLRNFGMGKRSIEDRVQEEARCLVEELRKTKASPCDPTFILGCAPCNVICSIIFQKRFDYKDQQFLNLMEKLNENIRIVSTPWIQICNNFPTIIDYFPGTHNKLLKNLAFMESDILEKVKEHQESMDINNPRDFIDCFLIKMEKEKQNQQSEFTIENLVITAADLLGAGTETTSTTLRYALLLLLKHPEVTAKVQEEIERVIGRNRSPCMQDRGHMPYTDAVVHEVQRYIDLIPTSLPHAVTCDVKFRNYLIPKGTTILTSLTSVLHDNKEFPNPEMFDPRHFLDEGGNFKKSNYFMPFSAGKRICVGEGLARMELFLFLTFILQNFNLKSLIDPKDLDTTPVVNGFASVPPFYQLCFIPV
Sequence of Cytochrome P450 3A4 (Homo sapiens) (P08684 whole entry, looked up): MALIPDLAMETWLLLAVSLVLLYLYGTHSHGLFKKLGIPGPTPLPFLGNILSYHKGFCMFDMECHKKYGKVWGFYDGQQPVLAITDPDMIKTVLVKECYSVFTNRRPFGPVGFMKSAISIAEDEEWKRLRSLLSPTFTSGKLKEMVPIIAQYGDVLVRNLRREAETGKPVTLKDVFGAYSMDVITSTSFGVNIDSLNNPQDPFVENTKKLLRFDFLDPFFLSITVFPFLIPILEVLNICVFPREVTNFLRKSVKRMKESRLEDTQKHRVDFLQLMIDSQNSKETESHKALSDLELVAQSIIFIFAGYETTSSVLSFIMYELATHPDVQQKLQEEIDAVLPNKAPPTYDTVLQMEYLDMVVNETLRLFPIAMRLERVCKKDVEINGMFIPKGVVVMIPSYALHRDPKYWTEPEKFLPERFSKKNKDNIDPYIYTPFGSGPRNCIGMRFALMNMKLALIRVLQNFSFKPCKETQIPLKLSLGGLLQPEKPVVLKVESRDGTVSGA

For the molecule `CC(C)(N=C=O)c1cccc(C(C)(C)N=C=O)c1`, the Potency is 79.1 µM (active) and inactive in assay [1]; 2.81 µM (active) and 7.96 µM (active) in assay [5]. Moreover, the Potency result in assay [2], in assay [3] and in assay [4] was “inactive” throughout.
For `CS(=O)(=O)c1ccc([C@@H](O)[C@@H](CO)NC(=O)C(Cl)Cl)cc1`, in assay [1], the Potency was 28.6 µM (active) and 17.4 µM (active). The Potency result in assay [2], in assay [3], in assay [4] and in assay [5] was “inactive” in each case.
Regarding `c1ccc2[nH]cnc2c1`, the Potency result in assay [1], in assay [2], in assay [3], in assay [4] and in assay [5] was “inactive” in each case.
Consider `NCc1cccc(CN)c1`, for which the Potency in assay [1] is 36.6 µM (active) and 31.7 µM (active); in assay [2], 36.6 µM (active) and 39.9 µM (active); in assay [3] it was 35.6 µM (active); in assay [5] it was 36.6 µM (active) and 2.83 µM (active). Further, the Potency entry in assay [4] is “inactive”.
In the case of `C=C(C)C(=O)OCCC[Si](OC)(OC)OC`, the Potency in assay [1] is 22.2 µM (active); in assay [2] it was 15.7 µM (active); in assay [5], 3.14 µM (active) and 63.3 µM (active). For the same molecule, the Potency result in assay [3] and in assay [4] was “inactive” in each case.
Take `c1ccc2ccccc2c1`: the Potency entry in assay [1], in assay [2], in assay [4] and in assay [5] was “inactive” throughout. The Potency in assay [3] is 70.7 µM (active) and inactive.
`C=C1C2CCC(C2)C1(C)C` (stereo not drawn): the Potency entry in assay [1], in assay [2], in assay [4] and in assay [5] was “inactive” each time. For the same molecule, the Potency result in assay [3] is “inactive and 39.9 µM (active)”.
Regarding `O=C(Oc1ccccc1)c1ccc(O)cc1`, the Potency in assay [1] was 40.2 µM (active) and 22.4 µM (active); in assay [2], 11.3 µM (active) and 25.2 µM (active); in assay [3] it was 28.5 µM (active) and 35.6 µM (active). Besides, the Potency entry in assay [4] and in assay [5] was “inactive” in each case.
As to `CCc1ccc(O)cc1`, the Potency in assay [1] was 71.3 µM (active) and inactive. Further, the Potency entry in assay [2], in assay [3], in assay [4] and in assay [5] was “inactive” each time.
Turning to `OCCOCCOCCOCCO`, the Potency is 40.8 µM (active) and inactive in assay [1]; 39.9 µM (active) in assay [3]. Further, the Potency result in assay [2], in assay [4] and in assay [5] was “inactive” throughout.
Regarding `O=C(c1cc(O)c(O)c(O)c1)c1ccc(O)c(O)c1O`, the Potency in assay [1] is 15.9 µM (active) and 31.7 µM (active); in assay [2], 3.16 µM (active) and 50.2 µM (active) and inactive; in assay [3] it was 39.8 µM (active) and 39.9 µM (active) and inactive. The Potency result in assay [4] and in assay [5] was “inactive” in each case.
Take `CCCCCC/C=C/CCCCCCCC(=O)O`: the Potency entry in assay [1], in assay [2], in assay [3], in assay [4] and in assay [5] was “inactive” throughout.
For the molecule `CC[Si](OC(C)=O)(OC(C)=O)OC(C)=O`, the Potency in assay [1] was 50.2 µM (active) and inactive; in assay [2], 71 µM (active) and inactive; in assay [5] it was 3.17 µM (active) and 35.6 µM (active). Further, the Potency entry in assay [3] and in assay [4] was “inactive” in each case.
Regarding `COCC(=O)O`, the Potency in assay [1] is 73 µM (active) and inactive. The Potency entry in assay [2], in assay [3], in assay [4] and in assay [5] was “inactive” in each case.
As to `O=[N+]([O-])c1cccc(Cl)c1`, the Potency entry in assay [1], in assay [2], in assay [3], in assay [4] and in assay [5] was “inactive” in each case.
Regarding `O=S(=O)(Oc1ccc(Cl)cc1Cl)c1ccccc1`, the Potency in assay [1] is 811 nM (active) and 894 nM (active); in assay [2] it was 40.6 µM (active) and 35.6 µM (active); in assay [3] it was 2.28 µM (active) and 2.24 µM (active); in assay [4] it was 49.8 µM (active) and 34.7 µM (active). In assay [5], the Potency result is “inactive”.
`CCC(=O)O`: the Potency entry in assay [1], in assay [2], in assay [3] and in assay [4] was “inactive” each time.
In the case of `C=C(C#N)C(=O)OCC`, the Potency entry in assay [1] was “inactive and 56.4 µM (active)”; in assay [2], “inactive and 63.3 µM (active)”. Moreover, the Potency result in assay [3], in assay [4] and in assay [5] was “inactive” throughout.
As for `Nc1c(S(=O)(=O)O)cc(Br)c2c1C(=O)c1ccccc1C2=O`, the Potency result in assay [1], in assay [4] and in assay [5] was “inactive” each time. In addition, the Potency in assay [2] is 16.3 µM (active) and 7.96 µM (active); in assay [3] it was 3.24 µM (active) and 2 µM (active).
`Cc1cc(=O)[nH]c(C(C)C)n1`: the Potency result in assay [1], in assay [2], in assay [4] and in assay [5] was “inactive” in each case.
For `CC1(C)CC(N=C=O)CC(C)(CN=C=O)C1` (stereo not drawn), the Potency is 18.1 µM (active) and inactive in assay [1]; 4.05 µM (active) and 2 µM (active) in assay [5]. The Potency entry in assay [3] and in assay [4] was “inactive” throughout.
Turning to `O=S(=O)(O)c1cc(S(=O)(=O)O)c2c(N=Nc3ccccc3)c(O)ccc2c1`, the Potency in assay [1] was 71.3 µM (active) and inactive. Moreover, the Potency entry in assay [2], in assay [3] and in assay [5] was “inactive” each time.
As to `Oc1ccc(OCc2ccccc2)cc1`, the Potency in assay [1] is 34.8 µM (active) and 8.71 µM (active); in assay [3], 19.6 µM (active) and 15.5 µM (active).
